ugtP null kill: growth inhibition of ugtP-null S. aureus, primary screen, RN4220 ugtP deletion, OD600 | 16 h | growth inhibition, % (no concentration beside the values) | 0.54% of 330,000 active; in the data active means growth inhibition above about 68%;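 further: plate controls were untreated wells for no effect and antibiotic for full effect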
SSB-PriA inh: inhibitors of Klebsiella pneumoniae PriA binding to SSB C-terminal tail, primary screen, biochemical, AlphaScreen; 0.6% of 430,000 active; AID 1272365, 2023; AlphaScreen SSBct-PriA binding, biotinylated peptide; inhibition, % at 33 µM; PriA–SSB C-terminal tail interaction (Klebsiella pneumoniae); in the data active means inhibition mostly above about 37%, no sharp cut-off; inactive means mostly below about 20%;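 further: plate controls were negative control peptide for no effect and reference peptide for full effect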
DUSP3 inh: VHR1 phosphatase inhibitors, primary screen, biochemical, absorbance, uHTS. Dual specificity protein phosphatase 3 (Homo sapiens), P51452. 0.52% of 290,000 active. AID 1654, 2009. inhibition, % at 13.3 µM. recombinant VHR phosphatase, pNPP absorbance; in the data active means inhibition above about 50%
Target sequence (P51452 whole entry, looked up): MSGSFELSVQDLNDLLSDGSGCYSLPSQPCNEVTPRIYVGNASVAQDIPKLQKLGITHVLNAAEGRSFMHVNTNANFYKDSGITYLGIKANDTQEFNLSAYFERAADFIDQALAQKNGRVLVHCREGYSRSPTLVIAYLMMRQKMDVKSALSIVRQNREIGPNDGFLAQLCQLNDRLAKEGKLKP
Mtb hypoxia inh: PubChem AID 1159583. fluorescence inhibition, % (concentration not given with the values). M. tuberculosis hypoxia-regulated fluorescent reporter, fluorescence. 0.1% of 300,000 active; in the data active means fluorescence inhibition mostly above about 23%, no sharp cut-off; inactive means mostly below about 17%
PfHsp40 rescue: rescue of yeast from PfHsp40 toxicity, primary screen, S. cerevisiae, ATP luminescence; S. cerevisiae expressing PfHsp40, growth rescue; growth rescue, % at 12.5 µM; 0.68% of 340,000 active; AID 504582, 2011; in the data active means growth rescue above about 28%, passing the limit was not always enough;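 further: yeast W303a lacking pdr1 and pdr3 grown in galactose medium; growth measured after three days at 30 °C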
Sa RN4220 lethal: growth inhibition of S. aureus RN4220, primary screen, OD600. 16 h. inhibition, % (test concentration not listed). 0.33% of 330,000 active; in the data active means inhibition above about 85%;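 further: plate controls were untreated cells for no effect and reference antibiotic for full effect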
* marks the source's active call; other numbers are inactive results; nt = no result given; ! = not confirmed by another sample. An excerpt weighted towards active compounds, which were near 1.8% of everything screened.

SMILES	ugtP null kill	SSB-PriA inh	DUSP3 inh	Mtb hypoxia inh	PfHsp40 rescue	Sa RN4220 lethal
CCCN1CCCC[C@H]1C(=O)Nc1c(C)cccc1C	nt	-6.6	nt	nt	43.1*	nt
Cn1nc(CNC(=O)Nc2ccc3c(c2)OCO3)cc1-c1ccccn1	nt	31.0	nt	nt	nt	nt
COc1ccc(C(=O)NCc2cnn(C)c2C)cc1OC1CCN(C(C)C)CC1	2.5	-8.7	53.5*	3.1	0.3	4.7
N#CC(=NNc1ccc([N+](=O)[O-])cc1)C(=N)N1CCCCC1	0.9	7.0	nt	42.0*	nt	3.6
CCCC(C(=O)NC(C)(C)CC)N(Cc1ccco1)C(=O)CNS(=O)(=O)c1ccccc1 (stereo unspecified)	2.2	0.3	57.6*	3.5	2.5	2.4
CCOc1cc(/C=C2\SC(=S)N(NS(=O)(=O)c3ccccc3)C2=O)ccc1O	64.2	-4.2	nt	9.9	-3.0	80.3
COc1ccc(C(=O)/C=C/c2ccc(C)cc2)c(OC(=O)N2CCOCC2)c1	nt	10.0	nt	nt	nt	nt
COc1ccc(-c2ccc(C#N)c(SCC(=O)N3CCOCC3)n2)cc1	nt	-14.0	nt	nt	nt	nt
CN(C)c1ccc(NC(=O)c2ccc(N3CCOCC3)nc2)cc1	-7.5	20.7	52.2*	11.9	0.5	-1.5
CCC(C)(C)NC(=O)C(c1ccccc1Cl)N(C(=O)CCC(=O)Nc1cc(C)on1)C1CC1 (stereo unspecified)	-3.6	49.0*	21.4	3.1	-1.1	-1.6
CCCN1CCCc2cc(CCNS(=O)(=O)c3ccc(NC(=O)C(C)C)cc3)ccc21	nt	60.0*	nt	nt	nt	nt
COc1cc([N+](=O)[O-])cc(/C=N/NC(=O)C(O)(c2ccccc2)c2ccccc2)c1O	nt	nt	-10.3	nt	30.0*	nt
COCCNC(=S)N(CCc1c(C)[nH]c2ccc(OC)cc12)Cc1ccco1	4.3	17.0	56.9*	13.0	-0.8	6.2
CCN1CCc2c(sc3c2C(=O)NC(c2ccccn2)N3)C1 (stereo unspecified)	nt	48.7	nt	nt	nt	nt
CCOC(=O)N1CCN(C(=O)Cn2nc(C)n3nc(-c4ccc(OC)cc4)cc3c2=O)CC1	-7.9	-8.6	23.2	-8.3	0.4	-0.3
CCOc1ccc(NS(=O)(=O)c2ccc(NC(=S)NC(=O)CC(C)C)cc2)cc1	87.0*	-0.1	10.4	nt	10.2	-0.4
O=C(C1CCCCN1S(=O)(=O)c1ccc(Cl)s1)N(Cc1ccco1)c1nc2c(F)cccc2s1 (stereo unspecified)	nt	10.0	nt	nt	nt	nt
Nc1c(Cl)ncnc1N/N=C/c1ccc2ccccc2n1	nt	nt	1.7	nt	502.5*	nt
Cc1cc(C)c2c(n1)nn1c(C)cc(C)nc21	nt	-7.0	nt	nt	nt	nt
Cc1ccc(N=Nc2cc(C)ccc2O)c(C)c1	27.7	27.1	95.4	2.8	0.2	3.7
CCCCCCCCCn1ccc(=N)cc1	100.1*	-2.9	-3.2	13.0	0.8	-1.3
O=C(NCCOc1ccc(-c2ccccn2)nn1)c1ccccc1C(F)(F)F	nt	95.0*	nt	nt	nt	nt
N#Cc1c(N2CCCC(O)C2)nc(N)c2c(N)nc3c(c12)CC(=O)N3C12CC3CC(CC(C3)C1)C2 (stereo unspecified)	-18.2	62.6*	62.6	9.2	0.0	2.0
Cc1nc(SCc2ccccc2F)c2oc3ccccc3c2n1	9.0	-2.9	7.7	39.8*	-0.2	8.0
Cc1csc(-c2cnn(-c3ccccc3)c2NC(=O)c2ccc(C(F)(F)F)cc2)n1	-13.1	-12.7	28.6	-4.2	46.4*	1.8
SMILES	ugtP null kill	SSB-PriA inh	DUSP3 inh	Mtb hypoxia inh	PfHsp40 rescue	Sa RN4220 lethal
C#CC(C)(C)NC(=O)c1sccc1Oc1ccc(F)cc1[N+](=O)[O-]	9.6	5.2	33.3	8.8	0.5	1.1
Cc1nnsc1C(=O)N1CCC(CSc2nccn2C)CC1	nt	-9.0	nt	nt	nt	nt
CN(C)S(=O)(=O)Nc1cnn(C2CCOC2)c1 (stereo unspecified)	nt	-10.0	nt	nt	nt	nt
Nc1cc(=O)[nH]c(SCC(=O)NCc2cccnc2)n1	nt	-8.0	nt	nt	nt	nt
COc1ccc(C(=O)N(C)Cc2ccc(C)o2)cc1OC1CCN(C(C)C)CC1	-2.1	-6.1	49.1	-10.0	-0.9	-0.4
Nc1nc(-c2ccccc2)c(N=Nc2ccccc2Cl)s1	30.9	96.2	11.9	15.2	1.0	1.2
Cc1cc2cc(CNC(=O)Nc3cccc(Cl)c3)ccc2n1C	9.1	59.8*!	10.8	4.5	-0.6	3.2
O=C(NCC1CCCO1)C1CCCN(S(=O)(=O)c2ccc(F)cc2)C1 (stereo unspecified)	-6.0	-8.9	25.7	2.3	1.2	-2.4
O=C(NCCn1ncc2c(N3CCN(c4ccccc4)CC3)ncnc21)C1CC1	nt	-16.0	nt	nt	nt	nt
CCCOc1ccc(C2C(C(=O)c3cc4ccccc4o3)=C(O)C(=O)N2c2cc(C)on2)cc1OC (stereo unspecified)	100.2*	6.2	1.8	-5.8	0.9	99.2*
COc1ccc(S(=O)(=O)N2CCCc3cc(NS(=O)(=O)Cc4ccccc4F)ccc32)cc1	nt	6.0	nt	nt	nt	nt
CNC(=O)COc1ccccc1C(=O)Nc1ccc2c(c1)oc1ccccc12	-14.1	-7.7	55.3*	-8.7	0.4	-2.7
COc1ccc(S(=O)(=O)NCCN2CCN(c3ccccc3F)CC2)c(C)c1	nt	-9.0	nt	nt	nt	nt
CCN1/C(=C/c2ccc3cc(C)ccc3[n+]2CC)Sc2ccc3sccc3c21	100.5*	1.0	nt	nt	0.2	100.1*
O=C(NCCn1ncc2c(N3CCN(c4ncccn4)CC3)ncnc21)C1COc2ccccc2O1 (stereo unspecified)	nt	-7.0	nt	nt	nt	nt
Cc1cc(C)cc(NC(N)=Nc2nc(C)cc(C)n2)c1	nt	0.5	nt	nt	nt	nt
CCOc1ccc(S(=O)(=O)N2CCN(c3ccc(-c4ccco4)nn3)CC2)cc1	nt	-6.0	nt	nt	nt	nt
O=C(Nc1nc(-c2ccccn2)cs1)NC1CCCC1	nt	130.0*	nt	nt	nt	nt
Cc1c(C(=O)NN=CC(C)C)[nH]c2ccc([N+](=O)[O-])cc12	3.0	-4.7	nt	1.5	nt	-5.5
CCSc1nc(C2CC2)cc(-c2ccco2)c1C#N	13.8	-39.6	-16.4	nt	-0.2	1.7
O=C(Cc1ccc(F)cc1)NCC[C@H](O)C1CC1	nt	-4.0	nt	nt	nt	nt
COCCNC(=S)N(CCc1c(C)[nH]c2ccc(C)cc12)Cc1ccco1	-9.8	17.1	18.4	7.7	0.0	3.8
CC(C)Nc1nc(C#N)nc(NC(C)C)n1	-4.6	42.0*	8.4	4.9	0.5	-0.8
Cn1c(C(C#N)=C(O)c2ccc(Cl)s2)nc2ccccc21	nt	0.0	nt	nt	nt	nt
Cc1ccc(C(=O)COc2ccccc2-c2ccccc2)cc1	85.5*	-77.4	16.4	11.5	3.7	-2.1
SMILES	ugtP null kill	SSB-PriA inh	DUSP3 inh	Mtb hypoxia inh	PfHsp40 rescue	Sa RN4220 lethal
Cn1c(=O)c2c(nc(NN=Cc3c(O)n(-c4ccccc4)c(=S)[nH]c3=O)n2C)n(C)c1=O	nt	23.9	nt	nt	nt	nt
CCC(=O)NC(c1ccc(OC)cc1)c1cc(Cl)c2cccnc2c1O (stereo unspecified)	-13.1	-6.8	-18.0	8.7	1.3	21.1
Cc1cc(C)c2c(N=NN(C)C)[nH]nc2n1	21.3	6.3	10.2	nt	68.2*	17.4
C(=N\n1cnnc1)/c1cccc(Oc2ccccc2)c1	nt	nt	-14.8	nt	0.7	nt
CC(=O)NC(c1ccc(C)cc1)c1cc(Cl)c2cccnc2c1O (stereo unspecified)	nt	-4.7	23.3	nt	-0.5	nt
Cc1cc(C(=O)NN=Cc2cccs2)no1	1.5	-6.1	nt	5.5	nt	1.8
O=C(O)c1nc[nH]c1C(=O)O	nt	85.0*	nt	nt	nt	nt
O=C(CCNc1ccc(Cc2ccncc2)cc1)c1ccc([N+](=O)[O-])cc1	2.2	46.9*	-7.7	-1.7	-0.4	2.0
O=c1cccnn1CCNS(=O)(=O)c1cc(C(F)(F)F)cc(C(F)(F)F)c1	nt	38.0*	nt	nt	nt	nt

Compound activity from PubChem BioAssay.
